Assay results reported in PubChem BioAssay AID485364 (National Center for Advancing Translational Sciences (NCATS), 2010).
The whole screen tested about 360,000 compounds, of which about 11,000 (3.1%) were called active. A call without a number means that no potency is given here. Inconclusive results (about 4%) are left out. The call rests on the fitted dose curve; in most records, active means well fitted inhibition curve with a large enough effect; inconclusive means small, poorly fitted or top-dose-only effect; inactive means no such curve, though single readings can be large or run the other way. The sample as a whole holds a higher share of actives than the screen did.

Each molecule was assayed against Schistosoma mansoni thioredoxin glutathione reductase (TGR) (UniProt Q962Y6) (assay: qHTS Assay for the Inhibitors of Schistosoma Mansoni Peroxiredoxins). Details: purified TGR, DTNB reduction, TNB absorbance 405 nm; series mostly up to 114 µM.
Summary of the method: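 First, TGR (20 nM dispensed) and NADPH were mixed with compound. Second, a 15 min room-temperature incubation followed. Third, further NADPH and then DTNB were added to start the reaction. Finally, TNB absorbance was monitored kinetically.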
Further: nearly all actives have a fitted effect of over 60% in size.
Potency means the concentration at half of the fitted maximal effect.

Compound | Potency
COc1ccc(-c2cc(-c3nc(-c4cc(OC)c(OC)c(OC)c4)no3)[nH]n2)c(OC)c1 | inactive
O=C(Nc1ncc2c(n1)-c1ccccc1OC2)c1ccc(Cl)cc1 | inactive
Cc1cccc(NC(=O)c2ccc(F)c(S(=O)(=O)N(C)C3CCCCC3)c2)c1 | inactive
Fc1ccc(C(Nc2ccc(Cl)c(C(F)(F)F)c2)c2nnc(-c3ccccc3)o2)cc1 (centres undefined) | inactive
O=C(C1CCCN(S(=O)(=O)c2cccc3nonc23)C1)N1CCN(c2ccccc2F)CC1 (centres undefined) | inactive
COc1cc(NC(=O)c2nc3ccccc3nc2C)cc(OC)c1OC | inactive
CC(=O)N1c2ccc(S(=O)(=O)N3CCCCCC3)cc2CC1C(=O)NCc1ccccc1C (centres undefined) | inactive
O=C(CCl)Nc1cccc(CP(=O)(c2ccccc2)c2ccccc2)c1 | 11.2 µM (active)
O=C(NC(=S)Nc1ccc(S(=O)(=O)Nc2ncccn2)cc1)c1cccc(Br)c1 | 20 µM (active)
Cc1ccccc1NC(=O)Cn1c(=O)n(CCc2ccccc2)c(=O)c2ccccc21 | inactive
CCN1CCN(C(=O)C2CCCN(S(=O)(=O)c3ccc(OC)c(OC)c3)C2)CC1 (centres undefined) | inactive
CSCC(NS(=O)(=O)c1ccc(C)cc1)C(=O)O (centres undefined) | inactive
CC1CCN(c2nc3ccc(C(=O)N4CCN(c5ccccc5)CC4)cc3s2)CC1 | inactive
Cc1ccc(Cn2c(C)c3cnn(CC(=O)NCc4ccccc4)c(=O)c3c2C)cc1 | inactive
Cc1cc(C)cc(NC(=O)CSc2oc(-c3ccccc3)nc2S(=O)(=O)c2ccc(Cl)cc2)c1 | inactive
Oc1ccc2ccccc2c1C=Nc1ccccc1 | 12.6 µM (active)
CCCn1ccc2c(OCC(=O)NCc3ccc(F)cc3)cccc2c1=O | inactive
Cc1cccc(Oc2c([N+](=O)[O-])c(=O)n(C)c3ccccc23)c1 | 3.98 µM (active)
CC(C)(C)c1cc(CN2CCN(CCC#N)CC2)cc(C(C)(C)C)c1O | 2.24 µM (active)
CCN(CC)c1ccc(NC(=O)CN2C(=O)c3cccnc3Oc3ccc(Cl)cc32)c(C)c1 | inactive
COc1ccc(CN2CCCC(N3CCc4ccccc4C3)C2)c(O)c1 (centres undefined) | inactive
CC1CN(C(=O)N2CCC(C(=O)NCc3ccco3)CC2)c2cc(Cl)ccc2O1 (centres undefined) | inactive
N#Cc1nc(/C=C/c2ccc(F)cc2)oc1NCc1ccc(F)cc1 | inactive
COc1cc(C(=S)N2CCOCC2)ccc1O | inactive
COc1cccc(/C=C2\SC(=N)N(c3ccc(F)cc3)C2=O)c1 | inactive

Compound | Potency
CCCCN(CC(=O)Nc1cccc(S(=O)(=O)N2CCCC2)c1)Cc1nc2ccccc2c(=O)[nH]1 | 22.4 µM (active)
O=C1CSC(=S)N1c1ccc(O)cc1 | inactive
CC(C)OCCCNC(=O)c1ccc(C2SCC(=O)N2Cc2ccco2)cc1 (centres undefined) | 25.1 µM (active)
COc1ccc(CCNC(=O)c2ccc3c(c2)sc2nc(-c4ccc(C)cc4)cn23)cc1OC | inactive
CC(C)Cn1c(CCC(=O)O)ccc1-c1cccs1 | 22.4 µM (active)
Cc1cccc(C(=O)Nc2ccc(S(=O)(=O)N3CCCCC3c3cccnc3)cc2)c1 (centres undefined) | inactive
COc1cc(NC(=O)c2noc3c2CSc2ccccc2-3)cc(OC)c1OC | 0.794 µM (active)
O=Cc1c(Nc2ccccc2Cl)nc2ccccn2c1=O | 10 µM (active)
COc1cc(CC(=O)N/N=C/c2ccccc2)c([N+](=O)[O-])cc1OC | inactive
CC[C@]1(c2ccccc2OC)C(=O)N(C(=O)OC)N1C(=O)OC | 31.6 µM (active)
COc1ccc([N+](=O)[O-])cc1NC(=O)COC(=O)/C=C/c1ccco1 | inactive
COc1ccc(C(CCN(Cc2ccc(OC)c(OC)c2)C(=O)CCl)c2ccccc2)cc1 (centres undefined) | 8.91 µM (active)
O=S(=O)(NCC(c1ccco1)N1CCOCC1)c1cc(F)ccc1F (centres undefined) | inactive
O=[N+]([O-])c1cnc2ccc3ccccc3c2c1 | inactive
COc1ccc(OC)c(CNC(=O)c2c3c(nc4ccccc24)C(=O)N(C2CCCCC2)C3)c1 | inactive
Cc1ccc(CCNC(=O)c2ccc3c(c2)N(Cc2cc(C)ccc2C)C(=O)c2ccccc2S3=O)cc1 (centres undefined) | inactive
CC(=O)N1CCCc2cc(S(=O)(=O)N3CCC(C(=O)NC4CCCCC4)CC3)ccc21 | inactive
CCCSc1nc2sc3c(c2c(=O)n1-c1cccc(Br)c1)CC(C)(C)OC3 | inactive
O=C(CSc1nc2cc3c(cc2c(=O)n1CCC1=CCCCC1)OCO3)NCc1ccco1 | inactive
Cn1cc(S(=O)(=O)N2CCC(Cc3ccccc3)CC2)c(=O)n(C)c1=O | inactive
CC(C)OC(=O)CN1CCN(c2ccc(Cl)cc2)CC1 | inactive
COc1ccccc1CN1CCC(CNC(=O)c2cnn(-c3ccccc3Cl)c2C2CCN(C(=O)OC(C)(C)C)CC2)CC1 | inactive
O=C(COc1ccc(Cl)cc1)Nc1ccccc1OCc1cc(=O)n2ccccc2n1 | inactive
Cc1cccc(C2CC(=O)Oc3c2c(=O)n(C)c2ccccc32)c1 (centres undefined) | inactive
CC1CCN(S(=O)(=O)c2ccc3c(ccn3CCC(=O)NCc3ccc(N(C)C)cc3)c2)CC1 | inactive

Compound | Potency
CCOc1ccc(C2C(C(=O)Nc3ccc(Cl)cc3)=C(C)Nc3nc(C(F)(F)F)nn32)cc1 (centres undefined) | inactive
CCn1c(O)c(N=NC(=O)c2cccc(S(=O)(=O)N3CCCCC3)c2)c2ccccc21 | inactive
CON(C)S(=O)(=O)c1ccc2c(c1)NC(=O)C1CCCN21 (centres undefined) | 12.6 µM (active)
CCn1c(CNC(=O)c2ccc(OC)c(OC)c2)nnc1SCC(=O)Nc1ccccc1 | inactive
CCN(C(=O)Cn1cnc2sc(C)c(S(=O)(=O)N3CCN(c4ncccn4)CC3)c2c1=O)c1ccccc1F | inactive
Cc1cccc(-n2c(O)c(C=Nc3ccccc3N)c(=O)[nH]c2=O)c1 | inactive
COc1ccc(C(=O)C[n+]2ccc(C)cc2)cc1 | inactive
Cn1c(=O)c2c(ncn2CC(=O)Nc2cccc(C(F)(F)F)c2)n(C)c1=O | inactive
COc1ccc(Cn2ccn(Cc3cccc(OC)c3)c(=O)c2=O)cc1 | inactive
O=C(c1c(Cl)nc2sccn12)N1CCCc2ccccc21 | inactive
COc1ccc(NC(=O)C2CCN(c3ccc(Sc4ccc(C)cc4)nn3)CC2)c(OC)c1 | inactive
COc1cccc(NC(=O)c2csnn2)c1 | inactive
CCCn1c2ccccc2c2cnn(CC(=O)NCCCOC(C)C)c(=O)c21 | inactive
CCc1ccc(NC(=O)CN2C(=O)C(c3ccccc3)=NC23CCCCCC3)cc1 | inactive
Cc1c(C(=O)N2CCCC2)oc2c1-c1nn(CC(=O)NCc3ccc(OC(C)C)cc3)cc1CC2 | inactive
CCCOC(=O)CC1C(=O)NCCN1Cc1ccc(F)cc1 (centres undefined) | inactive
NC(=O)CSc1oc(-c2cccs2)nc1S(=O)(=O)c1ccccc1 | inactive
Cc1ccc(S(=O)(=O)c2nc(-c3cccs3)oc2N2CCCCC2)cc1 | inactive
Cc1ccc(C)c(N2CCN(c3ccc4cc(S(=O)(=O)N5CCC(C)CC5)ccc4n3)CC2)c1 | inactive
CCOCCCNC(=O)c1c(NC(=O)Cc2coc3c(C)c(C)ccc23)sc2c1CCC2 | inactive
O=C(c1ccc(Br)cc1)N(Cc1cccs1)c1ccc(F)cc1 | inactive
Cc1ccc2nc(SCC(=O)Nc3cccc4ccccc34)nc(=O)n2c1 | inactive
CC(C)c1ccc(S(=O)(=O)Nc2ccc(O)c(Sc3nc4ccccc4s3)c2)cc1 | inactive
CC(=O)N1c2ccccc2CC1C(=O)N1CCN(c2ccc(F)cc2)CC1 (centres undefined) | inactive
COc1ccc(OC)c(-c2nc(C(N)=O)c3c(n2)n(-c2ccc4c(c2)OCO4)c(=O)n3C)c1 | inactive

Compound | Potency
Cn1c2ccc(F)cc2c2nnc(NN)nc21 | 50.1 µM (active)
COCCN1C(=O)C(=O)/C(=C(/O)c2ccc(S(=O)(=O)N3CCOCC3)cc2)C1c1ccc(O)c(OC)c1 (centres undefined) | inactive
COc1ccc(Br)cc1C1CC(=O)Nc2c1c(C)nn2-c1nc(C)cc(C)n1 (centres undefined) | inactive
O=C(Nc1ccc(F)cc1F)c1ccc2c(=O)n3c(nc2c1)CCCCC3 | inactive
CCC(=O)N1CCc2cc(Br)cc(S(=O)(=O)Nc3ccc(C)cc3C)c21 | inactive
O=C1CC(N2CCN(c3ccc(F)cc3)CC2)C(=O)N1c1ccccc1 (centres undefined) | 50.1 µM (active)
COc1ccccc1CNC(=O)C(=O)NCC(c1cccs1)S(=O)(=O)c1cccs1 (centres undefined) | 25.1 µM (active)
COC(=O)CC1Oc2ccccc2-n2cc(-c3ccccc3)nc21 (centres undefined) | inactive
Cc1cc(C)cc(-n2c(SCC(=O)NCC3CCCO3)nc3c([nH]c4ccccc43)c2=O)c1 (centres undefined) | inactive
CSc1nc(=O)c2c(n1C)NC(=O)CC2c1ccccc1OC(C)C (centres undefined) | inactive
COc1ccc(CCN=C2SCC(=O)N2Cc2ccccc2)cc1OC | inactive
O=C(C1CCN(Cc2ccc(Cl)cc2)CC1)N1CCN(Cc2ccc3c(c2)OCO3)CC1 | inactive
COc1ccc(Cl)cc1S(=O)(=O)N1CCC(c2ccncc2)CC1 | inactive
CCOC(=O)C(=Cc1ccccc1OC)C(=O)OCC | 28.2 µM (active)
NS(=O)(=O)c1ccc2nc(NC(=O)COc3ccccc3)sc2c1 | inactive
Cc1ccc(C(=O)N/N=C\c2cc(Br)c(Br)o2)cn1 | 22.4 µM (active)
Cc1c(Cl)cccc1NC(=S)NCc1ccc2c(c1)OCO2 | inactive
CC(=O)N1CCCc2cc(S(=O)(=O)N3CCC(C(=O)NCc4ccc(C)cc4)CC3)ccc21 | inactive
COc1ccc(OCCC(=O)c2ccc(OC)cc2)cc1 | 1.78 µM (active)
COc1ccc(-n2c(SCC(=O)NCc3ccco3)nnc2-c2c[nH]c3ccccc23)cc1 | inactive
CCOc1ccc(C(=O)/C=C/c2cn(CC(O)CN3CCCCCC3)c3ccccc23)cc1 (centres undefined) | inactive
Cc1nnc(SCc2cc(=O)c3cc(F)ccc3[nH]2)n1C | inactive
COc1cc(C(=O)Nc2ccc(OCc3cc(=O)n4cc(C)sc4n3)cc2)cc(OC)c1OC | inactive
Cc1ccc(-c2csc(N(Cc3ccco3)C(=O)c3cccs3)n2)cc1 | inactive
